SKKanGAS inh: SKKanGAS growth inhibition. inhibition, % at 7.5 µM. hit rate 1.3% among 300,000. S. pyogenes SKKanGAS, kanamycin growth, BacTiter-Glo, 6 h;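 active = mean replicate score, as percent of positive control median, at least 50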;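 also: strain carries kanamycin resistance gene driven by streptokinase promoter and grows in 40 µg/ml kanamycin; loss of luminescence reflects streptokinase promoter inhibition or plain growth inhibition; 0% = median of DMSO wells and 100% = positive control at its reference dose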
TIM10 inh: growth inhibitors of TIM10 yeast strain. S. cerevisiae TIM10 strain growth, BacTiter-Glo luminescence, 24 h. hit rate 1.4% among 330,000. AID 463195. inhibition, % at 10 µM;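 active = inhibition of 40% or more at the single tested concentration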;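 also: wild-type TIM10 isogenic control strain grown at permissive 25 °C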
V-ATPase pH: alters yeast V-ATPase proton transport | S. cerevisiae, pHLuorin cytosolic pH fluorescence | AID 504577 | hit rate 0.37% among 350,000 | response, % at 10 µM; in the data active = response mostly above about 7.3%, no sharp cut-off; inactive = mostly below about 5.4%; also: actives read high
tim23-1 inh: inhibits growth of tim23-1 mutant yeast. S. cerevisiae tim23-1 growth, BacTiter-Glo luminescence, 24 h. inhibition, % at 20 µM. hit rate 1.3% among 330,000. AID 463212;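 active = growth inhibition of the mutant yeast at or above 50%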;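 also: temperature-sensitive mutant grown at 25 °C; plate controls were DMSO-treated mutant yeast for no effect and medium wells lacking yeast for full effect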
tim10-1 inh: tim10-1 yeast growth inhibition | S. cerevisiae tim10-1 ts strain growth, BacTiter-Glo, 24 h | inhibition, % at 20 µM | hit rate 2.2% among 330,000;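 active = inhibition of at least 40%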;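 also: mutant grown at 25 °C; 0% = DMSO wells with yeast and 100% = wells holding no yeast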
PfHsp90 yeast 2: growth inhibition of yeast expressing Plasmodium Hsp90; S. cerevisiae expressing PfHsp90, BacTiter-Glo ATP, 48 h; yeast lacking PDR1 and PDR3 efflux regulators; inhibition, % at 9.4 µM; hit rate 0.32% among 310,000; AID 504621;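 active = every replicate shows inhibition above about 80%, whatever the replicate mean, limit read from the data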;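 also: 0% = DMSO neutral controls and 100% = 20 µM radicicol positive controls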
TIM10 conf: confirmation of TIM10 yeast growth inhibitors. shares compounds with TIM10 inh. hit rate 63% among 4,600. AID 463215. inhibition, % at 10 µM. S. cerevisiae tim10 strain growth, BacTiter-Glo luminescence, 24 h;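 active = inhibition of yeast growth at or above a set limit in either of two replicates at 10 µM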;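 also: this counterscreen used the strain with wild-type TIM10; 0% = yeast with DMSO and 100% = medium wells lacking yeast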
tim23-1 conf: tim23-1 yeast growth inhibition, confirmed; shares compounds with tim23-1 inh; S. cerevisiae tim23-1 growth, BacTiter-Glo luminescence, 24 h; inhibition, % at 20 µM; hit rate 83% among 4,400; AID 463218;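 active = inhibition above about 39% in either of two replicate wells at 20 µM, limit read from the data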;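 also: temperature-sensitive tim23-1 mutant grown at 25 °C; 0% = DMSO wells with yeast and 100% = medium wells without yeast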
Active calls of the source: *; u = inconclusive; x = no result shown. In the library only some 4.6% were active in any assay of this set; here they are far more common.

SMILES	SKKanGAS inh	TIM10 inh	V-ATPase pH	tim23-1 inh	tim10-1 inh	PfHsp90 yeast 2	TIM10 conf	tim23-1 conf
C[C@@H]1CN([C@@H](C)CO)C(=O)c2cc(NS(C)(=O)=O)ccc2O[C@@H]1CN(C)S(=O)(=O)c1ccccc1	x	9	3	16	7	9	x	x
Oc1ccc(Cl)cc1-c1cc(-c2ccco2)[nH]n1	9	49*	-6	72*	38	-36	38*	15
O=C(O)C1C2CCC(C2)C1C(=O)NCCc1ccccc1 (stereo not drawn)	4	2	0	-4	2	12	x	x
CCC(C)(C)NC(=O)C(c1cccc(OC)c1)N(C(=O)CNC(=O)c1cccs1)c1cccnc1 (stereo not drawn)	-6	-4	-3	13	6	-9	x	x
CN(C(=O)c1cccc(S(=O)(=O)N2CCCC2)c1)C1CCCCC1	x	17	-1	15	28	7	x	x
O=C(c1ccc(Cl)cc1)C(CN1CCCCC1)c1ccccc1 (stereo not drawn)	-6	58*	2	62*	19	-48	63*	-44
c1ccc(-n2cnc3cc(NCc4ccco4)ccc32)cc1	-5	53*	3	54*	25	x	39*	68*
CCCn1nnc(NC(=O)c2ccc(-c3cccc(Cl)c3)o2)n1	0	51*	-1	69*	34	-26	32*	74*
O=C1NC(=Nc2ccccc2)S/C1=C/c1cccs1	5	49*	0	62*	26	-21	32*	72*
Cc1ccc(-c2cn(-c3ccccc3F)c(=S)[nH]2)cc1	3	45*	-2	61*	29	-16	47*	48*
N#CC(C(=O)c1ccccc1Cl)=C1SCCCS1	-8	42*	0	69*	31	-11	40*	52*
O=C(NCc1ccco1)c1ccc(CS(=O)Cc2ccc(Cl)cc2)o1 (stereo not drawn)	2	-10	4	3	15	12	x	x
Clc1ccc(-c2nnc(NCc3ccccc3)c3ccccc23)cc1	12	54*	6	68*	32	3	57*	71*
CCCC(=O)NC(=S)Nc1cccc(NC(=O)c2ccccc2Cl)c1	2	45*	-4	53*	36	2	39*	44*
CC(C)NC(=S)N/N=C/c1cc(Br)ccc1O	62*	55*	-3	55*	39	-41	-10	-6
CCCC1OC(c2ccco2)OCC1CC (stereo not drawn)	x	x	-3	x	x	x	x	x
O=C(N/N=C/c1cc(Br)ccc1O)c1ccccc1Cl	68*	65*	2	79*	36	-54	-34	69*
CCn1c(NC(C)=O)nc2ccccc21	-4	8	-1	-3	-5	1	x	x
O=C(Nc1ccc(-c2cn3ccccc3n2)cc1)c1cccs1	1	42*	0	62*	-4	9	26	71*
CCOC(=O)N1CCN(c2nc(N(c3ccccc3)c3ccccc3)nc(-n3ccnc3)n2)CC1	43	-71	x	1	-2	x	x	x
CCOC(=O)CCCCCN1C(=O)c2cccc3cccc(c23)C1=O	1	-8	3	17	-25	-1	x	x
COc1ccc(N=C(C)C2=C(O)c3ccccc3C2=O)cc1	-1	62*	0	58*	35	-20	12	68*
COCCCN(C(=O)c1ccccc1F)c1nc(-c2ccc(OC)cc2)cs1	2	-3	-5	29	12	-3	x	x
O=c1c2ccccc2ncn1CCCOc1ccccc1[N+](=O)[O-]	-10	-5	2	12	4	13	x	x
N#C/C(=C\c1ccc(N2CCOCC2)o1)c1nc2ccccc2[nH]1	6	42*	0	54*	36	8	31*	74*
SMILES	SKKanGAS inh	TIM10 inh	V-ATPase pH	tim23-1 inh	tim10-1 inh	PfHsp90 yeast 2	TIM10 conf	tim23-1 conf
CC(C)CNC(=O)CN1c2cccc3cccc(c23)S1(=O)=O	-4	4	0	23	5	-10	x	x
C[C@@H]1CC=C[C@H]2[C@H]1C(=O)N(Cc1ccccc1)[C@H]2c1ccc(F)c(Br)c1	37	x	x	x	x	x	x	x
Cc1ccc(O)c(NC(=O)CSc2ccc(Cl)cc2)c1	22	5	-8	0	0	2	x	x
O=c1c2c3c(sc2ncn1/N=C/c1ccc(Br)o1)CCCC3	-4	44*	-3	51*	37	-15	46*	54*
Oc1ccc(COCc2ccccc2)c2cccnc12	u	4	2	14	1	-33	x	x
CC(C)c1ccc(NC(=O)N2CCc3ccccc3C2)cc1	-9	45*	-2	52*	24	12	31*	50*
Cc1cc(/C=c2/sc3nc4ccccc4n3c2=O)c(C)n1-c1ccccn1	21	36	7	37	31	19	x	x
COc1cn(-c2ccccc2)nc1C(=O)OCC(=O)Nc1ccc(C)c(C)c1	x	2	-4	15	8	-8	x	x
Cc1ccc(/C=C(\C#N)C(=O)N2CCCC2)c(C)c1	2	45*	-2	52*	38	-15	39*	50*
Cc1cccc2cc(/C=C/C(=O)c3ccco3)c(Cl)nc12	-15	43*	0	50*	30	x	10	52*
COc1cc(CC(=O)OCC(=O)NC2CC2)cc(OC)c1OC	-10	0	2	10	8	22	x	x
Cc1nn(S(=O)(=O)c2ccccc2)c(C)c1S(=O)(=O)N1CCOCC1	3	4	-3	0	0	1	x	x
Cn1c(CSc2nc3ccccc3s2)nc2ccccc21	19	46*	1	58*	38	9	43*	65*
C/C(=N\N=C1\NC(=O)C(CC(=O)Nc2ccccc2F)S1)C1CCCCC1 (stereo not drawn)	-2	17	1	30	33	-3	x	x
CCC(c1nnnn1CCOC)N1CCN(c2nc3ccccc3s2)CC1 (stereo not drawn)	-4	15	1	-1	13	6	x	x
O=C(Oc1coc(CSc2ncccn2)cc1=O)c1ccccc1[N+](=O)[O-]	1	59*	-3	62*	39	-3	52*	49*
Cn1c(=O)[nH]c(=O)c2c1nc1n2CC(O)CN1c1ccccc1 (stereo not drawn)	-3	-12	-3	0	10	-7	x	x
N#Cc1nc(NCC(F)F)nc(Nc2cc(F)cc(F)c2)n1	x	42*	2	69*	39	2	50*	65*
O=C(Nc1ccc(C2=NCCN2)cc1)c1ccc(Cl)c(C(=O)Nc2ccc(C3=NCCN3)cc2)c1	-1	-76	x	-110	-31	x	x	x
CSc1ccccc1NC(=S)N/N=C/c1cccn1Cc1cccc(C)c1	36	37	2	16	38	-27	x	x
O=C(Nc1cc(-c2nc3ncccc3o2)ccc1Cl)c1ccc([N+](=O)[O-])o1	15	43*	0	86*	27	-16	28	86*
NNC(=O)c1cc2cc(OC(F)(F)F)ccc2[nH]1	16	50*	-5	58*	29	25	40*	50*
O=C(CSc1ccc(-c2ccccc2)nn1)Nc1ccc2c(c1)OCCO2	0	56*	-2	55*	36	-26	58*	79*
